PubChem BioAssay AID2158 (National Center for Advancing Translational Sciences (NCATS), 2009)
Several values for one entry are separate records, joined by “and”; a condition that tells them apart may be missing. Equal values may be shown once. Results filed as inconclusive are left out. Activity calls are given as the source filed them. Calls follow the shape of the dose curve; as a rule, active = well fitted inhibition curve with a large enough effect; inconclusive = small, poorly fitted or top-dose-only effect; inactive = no such curve, though single readings can be large or run the other way.

Molecular target: Cruzipain (Trypanosoma cruzi) (UniProt P25779)
Sequence (P25779 123-467 limits assumed): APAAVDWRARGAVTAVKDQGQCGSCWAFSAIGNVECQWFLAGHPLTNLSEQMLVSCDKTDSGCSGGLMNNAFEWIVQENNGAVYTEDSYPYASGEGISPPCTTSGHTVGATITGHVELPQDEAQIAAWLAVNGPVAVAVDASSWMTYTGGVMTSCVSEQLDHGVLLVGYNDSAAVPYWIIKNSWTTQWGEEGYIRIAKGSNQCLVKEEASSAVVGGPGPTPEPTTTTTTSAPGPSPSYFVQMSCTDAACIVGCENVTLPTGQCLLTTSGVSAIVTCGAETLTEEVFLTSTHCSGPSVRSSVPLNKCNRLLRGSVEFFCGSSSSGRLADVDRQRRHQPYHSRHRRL
Assay: Confirmation qHTS Assay for Inhibitors of Cruzain; also: nearly all actives have a fitted effect of over 40% in size;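 as to Activity change, negative = inhibition: plate controls were uninhibited enzyme control for no effect and buffer wells lacking enzyme for full effect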
Settings: purified cruzain, Z-FR-AMC fluorescence, 0.01% Triton
In short: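 Purified cruzain, 1.5 nM, pre-incubated 15 min at room temperature with compound in 100 mM sodium acetate pH 5.5, 5 mM DTT, 0.01% Triton X-100. Then 2 uM Z-FR-AMC added; AMC fluorescence (ex 360/em 450 nm) increase over 60 s gave reaction progress.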
Potency is read from the fitted curve at half-maximal effect.

Potency, active:
CN1N/C(=C\c2ccccc2)N=C2C(=O)N(C)C(=O)N=C21 1.12 µM, O=C(N[C@@H](Cc1ccccc1)C(=O)CCl)OCc1ccccc1 0.447 µM, N#Cc1nc(Nc2ccccc2)nc(NC2CCCC2)n1 0.708 µM, COc1ccc(C(=O)NCC(=O)OCC(=O)c2ccc3ccccc3c2)cc1 15.8 µM, Cc1cc(OCCn2c(CCNC(=O)C3CCCCC3)nc3ccccc32)ccc1Cl 1 µM, N#Cc1nc(N2CCCCC2)nc(N2CCOCC2)n1 2.82 µM, CN(C)c1ccc(C(=O)NCC(=O)OC(C(=O)Nc2cc(C(F)(F)F)ccc2Cl)c2ccccc2)cc1 (stereo not drawn) 14.1 µM, Cc1ccc(C)c(OCCn2c(CCNC(=O)C3CCCCC3)nc3ccccc32)c1 0.0708 µM, O=C(NC1CC1)c1ccc2nc(-c3ccco3)c(-c3ccco3)nc2c1 14.1 µM, O=C(COC(=O)CNC(=O)C1CCCCC1)Nc1ccc2ccccc2c1 12.6 µM, O=C(CNC(=O)C1CCCCC1)OCC(=O)c1ccccc1 6.31 µM, COc1cc(Cl)c(C)cc1NC(=O)C(OC(=O)CNC(=O)c1ccccc1)c1ccccc1 (stereo not drawn) 31.6 µM, N#Cc1nc(Nc2cccc3ccccc23)nc(NC2CCCC2)n1 2.82 µM, N#Cc1c(N2CCOCC2)nc(-c2ccco2)c2c1CCCC2 3.98 µM, N#Cc1nc(NCCCO)nc(Nc2ccccc2)n1 2.24 µM, Cc1ccccc1C(=O)NCC(=O)OC(C(=O)Nc1cc(C(F)(F)F)ccc1Cl)c1ccccc1 (stereo not drawn) 12.6 µM, CCC(C(=O)NC1CCCCC1)n1c(SCc2ccc(F)cc2)nc2ccncc21 (stereo not drawn) 4.47 µM, O=C(COC(=O)CNC(=O)C1CCCCC1)NC1CCCC1 12.6 µM, O=C(CNC(=O)C1CCCCC1)OCC(=O)c1ccc([N+](=O)[O-])cc1 2.82 µM, COc1ccc(C(=O)C(C)OC(=O)CNC(=O)C2CCCCC2)cc1 (stereo not drawn) 1.41 µM, C=CCNC(=O)c1ccc2nc(-c3ccco3)c(-c3ccco3)nc2c1 15.8 µM, Cc1cc(C)cc(OCCn2c(CCNC(=O)C3CCCCC3)nc3ccccc32)c1 631 nM and 2.24 µM, Cc1ccc(-c2c3c(=O)n(C)c(=O)n(C)c3cn2-n2cnnc2)cc1 25.1 µM, COc1nc(C#N)nc(N2CCCCC2)n1 2.82 µM, CC(C)(C)c1ccc(-c2nc(SCC(=O)Nc3ccc(Cl)cc3)[nH]c(=O)c2C#N)cc1 12.6 µM

Activity change, negative = inhibition, inactive:
O=C(c1ccc(OCCN2CCCCC2)cc1)c1c(-c2ccc(O)cc2)sc2cc(O)ccc12 -21.2%, O=C(CNC(=O)c1ccccc1)N[C@H](C(=O)Nc1cc(C(F)(F)F)ccc1Cl)c1ccccc1 -13.5%, CCCCNC(=O)Cn1c(SCc2cccc(F)c2)nc2ccncc21 -27.5%, COc1cc(OC)c(-c2nn3c(-c4n[nH]c5c4CCC5)nnc3s2)cc1OC -3.44% and -1.31%, NC(=S)n1[nH]c(-c2ccc([N+](=O)[O-])cc2)c(N=Nc2ccc(O)cc2)c1=O -8%, N#CN1CCC(NS(=O)(=O)c2ccc(C(F)(F)F)cc2)CC1 -6.95%, CCc1ccc2[nH]c(=O)c(CN(Cc3cccnc3)Cc3nnnn3Cc3ccccc3)cc2c1 -20.9%, Cc1cccc(Cn2cc(/C=C(/C#N)C(=O)Nc3cccc(Cl)c3)c3ccccc32)c1 -2.85%, CCSc1nnc(NC(=O)c2ccc(Br)s2)s1 -4.82%, Cc1ccc2[nH]c(=O)c(CN(CCCO)Cc3nnnn3Cc3ccccc3)cc2c1 -13%, O=C(Cc1nnc(-c2nc3ccccc3[nH]2)o1)Nc1cc(C(F)(F)F)ccc1Cl -0.284%, Cc1ccc(C(=O)NC2CCN(C#N)CC2)cc1 -5.84%, Cc1ccccc1OCC(=O)NCC(=O)OCC(=O)c1ccc2c(c1)CCCC2 -3.79%
